# Legend:
# Test in all cases: DAPPL (digital affinity profiling via proximity ligation, sequencing); 10 mM Tris-HCl pH 7.5, 50 mM NaCl, 1 mM DTT, 4% glycerol, room temperature, 30 min; GST-TFs on glutathione beads, 16-mer random dsDNA library, 0.1% formaldehyde crosslink after washing; high values mean tight binding
# [1] = molecular target: T1, FEV (Homo sapiens, UniProt Q99581 1-238); details: protein: recombinant; tags: N-terminal GST; dsDNA, one strand shown
# T1 sequence: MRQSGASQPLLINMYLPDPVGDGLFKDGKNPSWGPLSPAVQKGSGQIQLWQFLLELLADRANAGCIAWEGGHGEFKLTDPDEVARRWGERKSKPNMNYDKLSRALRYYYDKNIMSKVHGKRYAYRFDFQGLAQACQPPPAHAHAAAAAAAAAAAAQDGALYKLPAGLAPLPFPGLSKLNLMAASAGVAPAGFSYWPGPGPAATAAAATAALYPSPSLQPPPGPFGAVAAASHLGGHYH
# Outline: (§1)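 Each value of binding signal is a hexamer's read frequency for a factor divided by the same hexamer's frequency in the tag-only sample. Barcoded, bead-captured GST fusions of human transcription factors made in yeast were pooled with that sample and incubated with 200 nmole of a random double-stranded 16-mer DNA library in Tris/NaCl/DTT/glycerol buffer at room temperature for 30 min. Washing, 0.1% formaldehyde crosslinking, proximity ligation, PCR and Illumina NextSeq500 sequencing followed.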
# [2] = molecular target: ETV5 (Homo sapiens, UniProt P41161 1-510); details: protein: recombinant; tags: N-terminal GST; dsDNA, one strand shown
# ETV5, sequence (P41161 whole entry): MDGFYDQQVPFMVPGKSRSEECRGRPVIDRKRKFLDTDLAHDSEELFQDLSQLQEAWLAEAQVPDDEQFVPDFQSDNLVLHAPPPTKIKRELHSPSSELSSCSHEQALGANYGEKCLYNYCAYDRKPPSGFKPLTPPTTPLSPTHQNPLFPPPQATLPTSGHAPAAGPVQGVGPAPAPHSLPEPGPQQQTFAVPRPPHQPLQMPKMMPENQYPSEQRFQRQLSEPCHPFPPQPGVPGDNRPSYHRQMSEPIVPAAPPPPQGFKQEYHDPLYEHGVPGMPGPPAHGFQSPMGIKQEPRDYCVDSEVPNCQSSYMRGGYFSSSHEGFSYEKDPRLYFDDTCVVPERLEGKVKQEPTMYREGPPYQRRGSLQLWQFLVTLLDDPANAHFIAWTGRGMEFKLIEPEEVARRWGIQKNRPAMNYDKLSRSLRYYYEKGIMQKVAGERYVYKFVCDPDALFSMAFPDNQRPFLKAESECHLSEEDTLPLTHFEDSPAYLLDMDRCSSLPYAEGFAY
# Outline: as §1
# [3] = molecular target: HSF1 (Homo sapiens, UniProt Q00613 1-529); details: protein: recombinant; tags: N-terminal GST; chain copies: 3; dsDNA, one strand shown
# HSF1, sequence (Q00613 whole entry): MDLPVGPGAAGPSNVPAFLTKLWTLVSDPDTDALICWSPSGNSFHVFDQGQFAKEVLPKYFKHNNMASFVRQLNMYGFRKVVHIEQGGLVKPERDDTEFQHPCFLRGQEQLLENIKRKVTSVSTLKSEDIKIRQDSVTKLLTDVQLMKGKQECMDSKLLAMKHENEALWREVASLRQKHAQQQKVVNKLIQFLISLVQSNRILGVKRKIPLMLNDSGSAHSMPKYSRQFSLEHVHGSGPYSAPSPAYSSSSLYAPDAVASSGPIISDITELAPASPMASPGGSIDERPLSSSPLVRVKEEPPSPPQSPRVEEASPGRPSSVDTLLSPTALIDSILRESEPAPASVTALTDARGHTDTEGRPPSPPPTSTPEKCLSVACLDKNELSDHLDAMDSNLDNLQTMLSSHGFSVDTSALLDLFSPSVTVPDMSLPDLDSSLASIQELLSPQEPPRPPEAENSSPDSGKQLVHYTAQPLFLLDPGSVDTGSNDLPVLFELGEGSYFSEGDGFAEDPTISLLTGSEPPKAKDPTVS
# Outline: as §1
# [4] = molecular target: T2, SPIC (Homo sapiens, UniProt Q8N5J4 1-248); details: protein: recombinant; tags: N-terminal GST; dsDNA, one strand shown
# T2 sequence: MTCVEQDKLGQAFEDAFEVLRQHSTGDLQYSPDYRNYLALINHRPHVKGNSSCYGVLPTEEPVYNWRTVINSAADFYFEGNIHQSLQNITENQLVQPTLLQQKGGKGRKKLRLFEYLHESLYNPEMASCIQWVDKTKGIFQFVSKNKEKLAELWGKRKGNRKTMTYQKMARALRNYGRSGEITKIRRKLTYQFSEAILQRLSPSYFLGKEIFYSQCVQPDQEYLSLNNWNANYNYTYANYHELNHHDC
# Outline: as §1
# [5] = molecular target: ELF4 (Homo sapiens, UniProt Q99607 1-663); details: protein: recombinant; tags: N-terminal GST; dsDNA, one strand shown
# ELF4, sequence (Q99607 whole entry): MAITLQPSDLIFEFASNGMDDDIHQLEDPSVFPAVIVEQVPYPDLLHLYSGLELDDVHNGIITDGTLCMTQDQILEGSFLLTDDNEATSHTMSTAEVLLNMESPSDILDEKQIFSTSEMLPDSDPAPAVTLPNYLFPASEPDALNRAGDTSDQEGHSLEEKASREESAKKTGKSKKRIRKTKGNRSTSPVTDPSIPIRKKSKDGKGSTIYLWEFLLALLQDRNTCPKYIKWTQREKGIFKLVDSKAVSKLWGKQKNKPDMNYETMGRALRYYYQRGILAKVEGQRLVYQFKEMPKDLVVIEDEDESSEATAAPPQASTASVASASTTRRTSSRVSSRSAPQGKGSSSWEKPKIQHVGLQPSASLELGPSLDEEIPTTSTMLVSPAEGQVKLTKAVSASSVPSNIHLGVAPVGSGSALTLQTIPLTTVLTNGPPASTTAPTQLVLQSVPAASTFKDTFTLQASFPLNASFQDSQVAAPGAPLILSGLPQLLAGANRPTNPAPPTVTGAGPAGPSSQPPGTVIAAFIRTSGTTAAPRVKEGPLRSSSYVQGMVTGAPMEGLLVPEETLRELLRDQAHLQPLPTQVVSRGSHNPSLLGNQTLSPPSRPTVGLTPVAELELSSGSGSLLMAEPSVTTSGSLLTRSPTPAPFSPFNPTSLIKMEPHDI
# Outline: as §1
# [6] = molecular target: T3, ELK4 (Homo sapiens, UniProt P28324-2 1-405); details: protein: recombinant; tags: N-terminal GST; dsDNA, one strand shown
# T3 sequence: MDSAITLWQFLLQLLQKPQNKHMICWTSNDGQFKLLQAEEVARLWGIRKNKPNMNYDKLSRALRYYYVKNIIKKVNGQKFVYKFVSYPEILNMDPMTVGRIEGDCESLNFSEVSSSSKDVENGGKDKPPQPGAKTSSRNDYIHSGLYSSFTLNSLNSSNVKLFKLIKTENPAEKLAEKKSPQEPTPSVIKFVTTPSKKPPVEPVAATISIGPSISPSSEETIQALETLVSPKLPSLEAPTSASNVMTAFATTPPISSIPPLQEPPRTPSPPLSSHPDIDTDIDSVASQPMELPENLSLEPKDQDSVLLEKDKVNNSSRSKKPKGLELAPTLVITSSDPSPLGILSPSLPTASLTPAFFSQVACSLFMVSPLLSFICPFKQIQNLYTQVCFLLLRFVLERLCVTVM
# Outline: as §1
# [7] = molecular target: T4, ETV2 (Homo sapiens, UniProt O00321 1-342); details: protein: recombinant; tags: N-terminal GST; dsDNA, one strand shown
# T4 sequence: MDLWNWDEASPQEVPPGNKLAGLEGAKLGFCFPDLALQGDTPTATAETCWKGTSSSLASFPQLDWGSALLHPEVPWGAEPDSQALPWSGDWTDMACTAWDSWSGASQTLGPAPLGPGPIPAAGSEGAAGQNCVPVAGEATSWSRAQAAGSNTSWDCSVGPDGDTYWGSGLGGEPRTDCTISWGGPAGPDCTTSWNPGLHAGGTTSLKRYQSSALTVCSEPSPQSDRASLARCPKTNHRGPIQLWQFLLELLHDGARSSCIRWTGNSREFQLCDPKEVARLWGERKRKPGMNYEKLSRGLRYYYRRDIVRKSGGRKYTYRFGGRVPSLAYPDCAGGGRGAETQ
# Outline: as §1
# [8] = molecular target: T5, ELF3 (Homo sapiens, UniProt P78545 1-371); details: protein: recombinant; tags: N-terminal GST; dsDNA, one strand shown
# T5 sequence: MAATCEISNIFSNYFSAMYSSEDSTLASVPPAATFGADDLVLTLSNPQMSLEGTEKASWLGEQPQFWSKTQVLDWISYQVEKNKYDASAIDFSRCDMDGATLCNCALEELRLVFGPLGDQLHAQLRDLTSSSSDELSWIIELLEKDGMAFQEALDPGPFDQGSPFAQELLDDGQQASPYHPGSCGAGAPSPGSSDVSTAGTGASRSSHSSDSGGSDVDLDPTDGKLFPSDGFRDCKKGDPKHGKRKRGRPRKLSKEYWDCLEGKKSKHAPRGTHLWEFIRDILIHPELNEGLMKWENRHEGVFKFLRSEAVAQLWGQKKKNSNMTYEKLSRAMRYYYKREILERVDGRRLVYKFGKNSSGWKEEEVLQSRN
# Outline: as §1
# [9] = molecular target: CRX (Homo sapiens, UniProt O43186 1-299); details: protein: recombinant; tags: N-terminal GST; dsDNA, one strand shown
# CRX, sequence (O43186 whole entry): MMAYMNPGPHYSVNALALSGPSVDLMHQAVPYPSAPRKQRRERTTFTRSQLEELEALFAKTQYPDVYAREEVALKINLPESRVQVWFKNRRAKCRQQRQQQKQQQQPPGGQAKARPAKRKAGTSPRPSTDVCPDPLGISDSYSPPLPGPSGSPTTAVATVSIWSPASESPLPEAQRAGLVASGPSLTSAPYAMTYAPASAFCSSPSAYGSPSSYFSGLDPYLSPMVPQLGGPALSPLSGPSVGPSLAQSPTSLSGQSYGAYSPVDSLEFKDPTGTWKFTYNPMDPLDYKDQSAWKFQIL
# Outline: as §1
# [10] = molecular target: ETV1 (Homo sapiens, UniProt P50549 1-477); details: protein: recombinant; tags: N-terminal GST; dsDNA, one strand shown
# ETV1, sequence (P50549 whole entry): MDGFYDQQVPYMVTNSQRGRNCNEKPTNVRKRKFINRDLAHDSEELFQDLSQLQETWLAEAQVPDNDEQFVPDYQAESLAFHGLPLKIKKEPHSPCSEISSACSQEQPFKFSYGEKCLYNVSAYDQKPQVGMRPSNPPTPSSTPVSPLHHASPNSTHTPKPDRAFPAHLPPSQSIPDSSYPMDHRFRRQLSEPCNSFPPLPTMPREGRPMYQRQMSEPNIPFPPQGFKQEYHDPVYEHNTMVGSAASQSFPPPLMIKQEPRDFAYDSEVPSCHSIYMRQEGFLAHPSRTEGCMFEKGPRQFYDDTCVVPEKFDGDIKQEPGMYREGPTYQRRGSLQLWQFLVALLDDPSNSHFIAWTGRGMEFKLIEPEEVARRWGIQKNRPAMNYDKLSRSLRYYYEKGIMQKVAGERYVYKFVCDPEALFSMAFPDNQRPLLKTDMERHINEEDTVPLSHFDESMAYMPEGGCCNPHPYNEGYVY
# Outline: as §1
sequence,measurement,setting,value
ACTACT,binding signal,[1],"1.3 fold enrichment (6-mer frequency, TF over GST control)"
same,binding signal,[2],"1.19 fold enrichment (6-mer frequency, TF over GST control)"
same,binding signal,[3],"1.12 fold enrichment (6-mer frequency, TF over GST control)"
same,binding signal,[4],"1.26 fold enrichment (6-mer frequency, TF over GST control)"
same,binding signal,[5],"1.22 fold enrichment (6-mer frequency, TF over GST control)"
same,binding signal,[6],"1.36 fold enrichment (6-mer frequency, TF over GST control)"
same,binding signal,[7],"1.44 fold enrichment (6-mer frequency, TF over GST control)"
same,binding signal,[8],"1.24 fold enrichment (6-mer frequency, TF over GST control)"
same,binding signal,[9],"1.11 fold enrichment (6-mer frequency, TF over GST control)"
same,binding signal,[10],"1.14 fold enrichment (6-mer frequency, TF over GST control)"

# Source: paper PMC7862700, “An all-to-all approach to the identification of sequence-specific readers for epigenetic DNA modifications on cytosine”
